Rows were chosen to be rich in hits. Some 3.9% of all compounds tested hit in one or more screens of this group.
HSP90 inh: inhibitors of HSP90 luciferase refolding in rabbit reticulocyte lysate. luciferase refolding luminescence, 3 h. inhibition, % at 5.6 µM. 0.91% of 290,000 active;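 active = inhibition above the screen-wide mean plus 3 SD, computed separately per campaign, cut at about 16% in these data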;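 note: 0% = DMSO wells and 100% = 60 µM geldanamycin wells; inhibitors lower the luminescence because luciferase stays unfolded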
C8 TRAIL sens: sensitizes caspase-8 expressing cells to TRAIL; NB7+C8 cells + TRAIL, ATPlite viability luminescence; inhibition (viability loss, TRAIL sensitization), % at 10 µM; 1% of 360,000 active; AID 624354;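 active = compounds causing at least 50% loss of cell viability in the single-dose screen, relative to plate controls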
TROY NFkB inh: blocks TROY-dependent signaling in reporter cells; Q293 LMP1-TROYcd NF-kB luciferase reporter, 4 h; inhibition, % at 10 µM; 0.98% of 360,000 active;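 active = compounds whose plate-normalised and pattern-corrected inhibition of the luciferase reporter signal at the single screening dose is 50% or more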
HIF-2a inh: inhibitors of HIF-2a. 786-0 RCC cells HIF-2a reporter, luciferase luminescence, overnight. inhibition, % at 18.8 µM. 0.72% of 360,000 active;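 active = inhibition of the luminescence signal of 40% or more relative to plate controls, in a single-dose primary screen at 18.75 µM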
TWEAK-Fn14 inh: TWEAK-Fn14 signaling inhibition; 2% of 360,000 active; AID 1159606; inhibition, % at 10 µM; TWEAK-stimulated Fn14 reporter cells, luciferase luminescence, 8 h; in the data active = inhibition above about 50%
aSyn 5UTR inh: MLPCN primary screen, SNCA 5' untranslated region | alpha-synuclein 5'UTR reporter, inhibitor activity | inhibition, % (tested at 7.5 µM) | 0.82% of 300,000 active | AID 1813; in the data active = inhibition above about 60%;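 note: H4 neuroglioblastoma cells stably carrying SNCA 5'UTR luciferase fusion; 0% = DMSO wells and 100% = positive control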
HSP90 inh confirm: HSP90 inhibition, confirmation assay; 64% of 2,300 active; AID 1846; inhibition, % at 5.9 µM; shares compounds with HSP90 inh; rabbit reticulocyte lysate, luciferase refolding luminescence, 3 h; in the data active = inhibition above about 18%;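 note: 0% = vehicle wells and 100% = reference inhibitor wells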
FLuc counter: blocks native firefly luciferase in HSP90 counter-screen; inhibition, % at 5.9 µM; purified native firefly luciferase, luminescence; shares compounds with HSP90 inh; AID 1847; 48% of 2,300 active;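 active = inhibition above the mean inhibition of all tested sample wells plus 3 SD, cut at about 10% in these data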;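 note: 0% = DMSO with luciferase and 100% = wells lacking luciferase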
Target sequence (P08659 whole entry, looked up): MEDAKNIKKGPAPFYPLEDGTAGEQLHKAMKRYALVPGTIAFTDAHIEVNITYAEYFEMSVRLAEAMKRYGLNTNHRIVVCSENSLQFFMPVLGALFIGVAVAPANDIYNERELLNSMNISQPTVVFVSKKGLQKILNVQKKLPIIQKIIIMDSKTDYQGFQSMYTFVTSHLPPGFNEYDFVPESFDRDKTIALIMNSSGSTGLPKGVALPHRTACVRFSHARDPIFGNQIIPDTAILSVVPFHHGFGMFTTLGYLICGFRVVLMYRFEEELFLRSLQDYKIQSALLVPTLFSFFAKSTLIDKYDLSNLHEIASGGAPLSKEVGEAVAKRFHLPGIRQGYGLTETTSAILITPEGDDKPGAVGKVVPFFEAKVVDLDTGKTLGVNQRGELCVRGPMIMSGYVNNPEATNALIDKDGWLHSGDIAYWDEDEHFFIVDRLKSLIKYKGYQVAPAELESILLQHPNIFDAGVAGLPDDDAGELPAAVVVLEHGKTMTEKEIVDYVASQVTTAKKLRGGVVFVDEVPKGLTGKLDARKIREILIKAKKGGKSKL
The depositor's hits bear a star; ? = inconclusive; · = no result given.

SMILES | HSP90 inh | C8 TRAIL sens | TROY NFkB inh | HIF-2a inh | TWEAK-Fn14 inh | aSyn 5UTR inh | HSP90 inh confirm | FLuc counter
Cc1ccc(C(=O)Nc2nc3ccc(S(C)(=O)=O)cc3s2)s1 | -1 | 42 | -25 | -156 | 6 | -60 | · | ·
CC(=O)Nc1cccc(C(=O)/C=C/c2ccc(/C=C/C(=O)c3cccc(NC(C)=O)c3)cc2)c1 | 2 | · | · | · | · | -129 | · | ·
C=CCn1c(C)cc(C(=O)CSc2nc3ccccc3[nH]2)c1C | 32* | 46 | 25 | -47 | 80* | ? | 62* | 63*
CCNC(=S)N1CCC(C(=O)c2ccc(F)cc2)CC1 | · | -14 | -2 | 0 | -14 | · | · | ·
Cc1oc2cc3c(C(=O)N4CCCCC4)c(C)oc3cc2c1C(=O)N1CCCCC1 | 74* | 1 | 60* | -80 | 74* | -162 | 68* | 33*
O=C(Nc1ccccc1)c1cc(C2CCCN(C(=O)c3cccs3)C2)on1 (stereo not drawn) | · | -1 | -62 | -226 | -11 | · | · | ·
COc1ccc2nc(NC(=O)c3cc(C)oc3C)sc2c1 | 2 | 40 | -26 | -192 | 3 | -140 | · | ·
Cc1ccc(-c2onc3ccc(C(=O)O)cc23)cc1 | 72* | -1 | -57 | -59 | 15 | -200 | 61* | 57*
Cc1ccc(NC(=S)/C(=C(\[O-])c2ccc(C)c([N+](=O)[O-])c2)[n+]2ccccc2)cc1C | 31* | · | · | · | · | -158 | 17* | -16
Cc1cccc(CNc2ncnc3ccc(-c4ccc5c(c4)OCCO5)cc23)c1 | · | -1 | 35 | 16 | 33 | · | · | ·
COc1ccc(C(C(=O)Nc2ccc3c(c2)OCCO3)n2c(=O)c(-c3ccco3)nc3ccccc32)cc1 (stereo not drawn) | · | 18 | · | -54 | · | · | · | ·
NC(=O)CC[C@H](NC(=O)c1ccc(F)cc1)C(=O)N1CCN(Cc2ccc3c(c2)OCO3)CC1 | · | -6 | 12 | 12 | 6 | · | · | ·
CN1CCn2cnc(C(=O)Nc3ccc(Cl)cc3)c2C1=O | · | -2 | -23 | -37 | -26 | · | · | ·
CCOC(=O)/C(C#N)=C/c1cc(C)n(-c2ccccc2)c1C | 54* | 50* | 89* | -80 | 84* | -58 | 65* | 64*
C=CCNc1ncnc2c1ncn2[C@H]1CN(Cc2ccco2)C[C@@H](CO)O1 | · | -9 | -4 | 4 | 9 | · | · | ·
CCCNC(=O)c1ccc(-c2nc3ccccc3s2)s1 | 22* | 83* | · | -53 | 52* | 79* | 68* | 60*
Cc1cc(C(=O)Cn2nc(C(=O)O)c3ccccc3c2=O)c(C)n1CC(F)(F)F | 26* | -3 | -28 | -114 | 40 | -59 | 45* | -22
COc1ccc(C[C@H]2CN3C(=NC[C@@H]3C(C)C)N2CCNC(=O)c2ccc(C)c(Br)c2)cc1 | 18* | 31 | -9 | 6 | -9 | -2 | 3 | -7
CC(Sc1ccc(S(=O)(=O)N2CCCCCC2)cn1)C(N)=O (stereo not drawn) | · | -7 | 1 | 12 | -5 | · | · | ·
Cc1c(C(=O)O)cccc1-c1ccc(/C=N/n2cnnc2)o1 | 18* | -1 | -51 | -47 | -16 | -79 | 20* | 8
COc1cccc(CN2CCC2(C)C(=O)Nc2ccc3c(c2)CCN3C(C)=O)c1F (stereo not drawn) | · | 15 | 0 | -13 | 7 | · | · | ·
COC(=O)c1ccc(N=NNc2ccccc2)cc1 | 28* | 39 | -76 | -63 | -13 | -226 | 47* | -12
O=C1NC(=O)/C(=C\c2ccc(OCc3cccc(C(=O)O)c3)c(Cl)c2)N1 | 31* | 7 | -72 | -38 | -21 | 70* | 45* | 50*
O=C(CNC(=O)c1ccc(Br)cc1)OC1CCOC1=O (stereo not drawn) | · | -3 | 4 | 12 | -2 | · | · | ·
Cc1cc2c(cc1C)-c1nnnn1C(N1CCCCC1)C(=O)N2 (stereo not drawn) | · | -8 | · | 4 | · | · | · | ·
SMILES | HSP90 inh | C8 TRAIL sens | TROY NFkB inh | HIF-2a inh | TWEAK-Fn14 inh | aSyn 5UTR inh | HSP90 inh confirm | FLuc counter
COc1ccc(-c2cc3nc(C)c(CCC(=O)NCc4ccc(F)cc4)c(C)n3n2)c(OC)c1 | -1 | 2 | -1 | 16 | 11 | 16 | · | ·
CCOc1ccc2nc(-c3ccccc3)[nH]c2c1 | 19* | 69* | -4 | -118 | 44 | 2 | 21* | 13*
Cc1nc(-c2ccc(NC(=O)c3ccccc3)cc2)cs1 | 21* | 76* | 19 | -78 | 68* | -13 | 40* | 28*
COc1ccc(N2C(=O)c3ccccc3NC(=O)C2C(=O)NCCc2ccccc2F)cc1 (stereo not drawn) | · | -6 | · | -17 | · | · | · | ·
Cn1c(-c2ccc(F)cc2)cnc1SCC(=O)N1CCCCC1 | 18* | 9 | 17 | -80 | 60* | 36 | 27* | 19*
Cc1ccc(C)c(S(=O)(=O)N2CCC(c3nc4c(nnn4Cc4ccc5c(c4)OCCO5)c(=O)[nH]3)CC2)c1 | 21* | 9 | 7 | 3 | 26 | 33 | 25* | -4
Cc1cccc(C)c1NC(=O)C(c1ccnc2ccccc12)n1c(=O)c(-c2ccco2)nc2ccccc21 (stereo not drawn) | · | -8 | · | -2 | · | · | · | ·
O=C(c1cccnc1)N(Cc1ccccc1)C(c1ccccc1)c1nc2ccccc2[nH]1 (stereo not drawn) | · | 7 | -20 | -165 | -10 | · | · | ·
Cc1ccc(/C=C2\SC(=S)N(CCC(=O)N3CCCCC3)C2=O)cc1 | -1 | -5 | 10 | 22 | -18 | -28 | · | ·
CC(=O)/C(N=Nc1ccc2c(c1)OCO2)=C(\C)O | -4 | 8 | -12 | -188 | 25 | -245 | · | ·
Cc1ccc(S(=O)(=O)/N=C2/C=C(Sc3ncn[nH]3)C(=O)c3ccccc32)cc1 | 89* | 40 | 38 | 98* | 95* | · | 38* | 45*
Cc1ccc(-c2nnc(N3CCCCC3)c3ccccc23)cc1S(=O)(=O)N(C)C | -4 | 8 | 16 | 16 | 18 | 30 | · | ·
CN1N=C2c3ccccc3CCC2C1c1ccc(Cl)cc1 (stereo not drawn) | 23* | -8 | 40 | -156 | 54* | -101 | 34* | 16*
O=C(/C=C/c1ccccc1)c1ccc2c(c1)OCCCCO2 | 33* | 15 | 18 | -123 | 7 | -198 | 33* | 29*
O=C(Oc1ccc2ccccc2c1Br)N1CCCCCC1 | 22* | 34 | 66* | -131 | 65* | 26 | 43* | 26*
Cc1nc(Nc2ccc(C(=O)O)cc2)sc1-c1ccccc1 | 34* | 15 | 56* | -30 | 93* | -1 | 84* | 63*
C(=Cc1cccnc1)c1ccncc1 | · | -11 | 16 | 0 | 18 | · | · | ·
C/C(=N\Nc1nncc2ccccc12)c1cccc(OC(F)F)c1 | 25* | 81* | -21 | -186 | 0 | -97 | 40* | 23*
COc1ccc(-c2nsc3c(N4CCCC4)ncnc23)cc1 | 29* | 81* | 66* | -44 | 95* | 70* | 60* | 42*
COc1cccc(/C=C(/C(=O)OCC(N)=O)c2ccccc2)c1 | 3 | -3 | 3 | 17 | -12 | 2 | · | ·
Cc1nc(NC(=O)c2ccccc2)sc1-c1csc(NCCc2ccccc2)n1 | 42* | 3 | -38 | -71 | 54* | -50 | 19* | -7

Compound activity: PubChem, several laboratories
